± gives the standard deviation.
Key:
Details in all cases: modulator concentration 10 µM
[1] = tested on: RAW-Dual (murine macrophage reporter line); assay: NF-kB reporter (SEAP) activity fold change vs agonist alone; higher = enhanced NF-kB activity
Outline: (§1)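 RAW-Dual murine macrophage reporter cells were plated at 50 000 per well in 384-well plates, pin-transferred compound to 10 μM final, and pre-incubated for 1 hour at 37 °C before a PRR agonist was added and the cells incubated overnight. NF-κB activity was read from supernatant SEAP with QUANTI-Blue at 620 nm absorbance, and IRF activity from Lucia luciferase with QUANTI-Luc by luminescence. Each signal was expressed as fold change by dividing by the mean agonist-only control on the same plate. Two replicate plates were averaged, with errors obtained by propagation.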

[2] = tested on: RAW-Dual (murine macrophage reporter line); assay: IRF reporter (Lucia luciferase) activity fold change vs agonist alone; higher = enhanced IRF activity
Outline: as §1

[3] = tested on: RAW-Dual (murine macrophage reporter line); assay: viability score (confluency relative to resting cells, overnight) (fraction); higher = more viable, active = viable (0.7 or more)
Outline: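 Compound was added at a final 10 μM to RAW-Dual macrophages in 384-well plates and left overnight. Confluency was imaged with IncuCyte, and two masks were generated in IncuCyte software over all imaged wells. Each viability score is confluency relative to resting cells, and a compound met the cutoff only when both masks were above 70% of resting cells.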

[4] = agonist: CpG ODN 1826 0.5 ug/mL

| SMILES | NF-kB reporter [1, 4] | NF-kB reporter ([1]; agonist: LPS 0.1 ug/mL) | NF-kB reporter ([1]; agonist: MPLA […]) | IRF reporter ([2]; agonist: 3'3'-cGAMP 10 ug/mL) | IRF reporter ([2]; agonist: LPS 0.1 ug/mL) | IRF reporter ([2]; agonist: MPLA […]) | viability score [3] |
| --- | --- | --- | --- | --- | --- | --- | --- |
| O=C(COc1ccc2ccccc2c1)NCC#CCN1CCCCC1 | 0.854 ± 0.036 | 0.981 ± 0.078 | 1.07 ± 0.064 | 1 ± 0.048 | 1.27 ± 0.29 | 1.48 ± 0.49 | 0.956 (active) |
| O=C(NC1CCN(CCCCC2(C(=O)NCC(F)(F)F)c3ccccc3-c3ccccc32)CC1)c1ccccc1-c1ccc(C(F)(F)F)cc1 | 0.881 ± 0.043 | 0.952 ± 0.12 | 1.08 ± 0.062 | 0.983 ± 0.045 | 1.46 ± 0.33 | 1.44 ± 0.53 | 0.968 (active) |
| CCN(CC)c1ccc(C=C(C#N)C#N)c(OC(C)=O)c1 | 1.07 ± 0.064 | 0.895 ± 0.065 | 0.884 ± 0.057 | 0.76 ± 0.034 | 0.995 ± 0.069 | 0.977 ± 0.12 | 1.01 (active) |
| O=c1c(O)c(-c2ccc(O)cc2O)oc2cc(O)cc(O)c12 | 1.03 ± 0.28 | 1.1 ± 0.066 | 1.01 ± 0.085 | 0.739 ± 0.027 | 1.11 ± 0.21 | 1.14 ± 0.14 | 1 (active) |
| COc1ccc(OC)c(Nc2nc(-c3c(C)nc4ncccn34)cs2)c1 | 2.14 ± 0.18 | 1.35 ± 0.12 | 1.09 ± 0.083 | 0.3 ± 0.014 | 0.381 ± 0.035 | 0.361 ± 0.066 | 0.907 (active) |
| CC1CCc2nc(NC(=O)C3CCCN3S(C)(=O)=O)sc2C1 (stereo unspecified) | 0.812 ± 0.037 | 1.03 ± 0.082 | 1.08 ± 0.057 | 0.983 ± 0.045 | 1.35 ± 0.27 | 1.44 ± 0.48 | 0.964 (active) |
| c1ccc(Nc2nc(Nc3ccccc3)nc(N3CCCCC3)n2)cc1 | 0.605 ± 0.04 | 1.01 ± 0.062 | 0.977 ± 0.064 | 1.05 ± 0.053 | 1.53 ± 0.15 | 1.22 ± 0.2 | 0.995 (active) |
| O=[N+]([O-])c1ccc2nc(Cl)sc2c1 | 1.71 ± 0.13 | 0.49 ± 0.039 | 0.338 ± 0.032 | 0.159 ± 0.02 | 0.223 ± 0.083 | 0.0921 ± 0.025 | 0.638 (inactive) |
| O=C(O)C=Cc1cccc(NS(=O)(=O)C=Cc2ccccc2)c1 | 1.06 ± 0.094 | 0.968 ± 0.084 | 1.33 ± 0.19 | 0.956 ± 0.07 | 1.29 ± 0.28 | 1.34 ± 0.28 | 1.02 (active) |
| O=C(NC1CCCCC1)c1cccc(C(F)(F)F)c1 | 0.851 ± 0.31 | 1.09 ± 0.14 | 1 ± 0.12 | 0.775 ± 0.033 | 1.15 ± 0.16 | 1.47 ± 0.3 | 0.997 (active) |
| Cc1cc2c(C)cc[n+](CCCS(=O)(=O)[O-])c2cc1C | 0.942 ± 0.078 | 1.05 ± 0.066 | 0.918 ± 0.059 | 0.946 ± 0.038 | 1.42 ± 0.09 | 1.3 ± 0.22 | 1 (active) |
| CS(=O)(=O)N(CC(=O)NC1CC1)c1cccc2ccccc12 | 1.04 ± 0.095 | 1.01 ± 0.12 | 0.901 ± 0.056 | 1 ± 0.039 | 1.59 ± 0.35 | 1.16 ± 0.17 | 1.01 (active) |
| Cc1cc(C(=O)Nc2nnc(-c3ccc(F)cc3)o2)n(C)n1 | 0.915 ± 0.1 | 0.985 ± 0.084 | 1.1 ± 0.064 | 0.929 ± 0.059 | 1.18 ± 0.24 | 1.22 ± 0.5 | 0.873 (active) |
